Our source for the binding signal values is article PMC7819943, “Rice protein-binding microarrays: a tool to detect cis-acting elements near promoter regions in rice”.

In all, about 68,000 sequences were measured (“fluorescence intensity (a.u.)”: median about 9,100, highest 2% from about 16,000 on). Many of the other results were omitted from the sample, so the highest values are more common in it than they were.

Sequence of OsWRKY34 (Q0JBA9 entry or part of it): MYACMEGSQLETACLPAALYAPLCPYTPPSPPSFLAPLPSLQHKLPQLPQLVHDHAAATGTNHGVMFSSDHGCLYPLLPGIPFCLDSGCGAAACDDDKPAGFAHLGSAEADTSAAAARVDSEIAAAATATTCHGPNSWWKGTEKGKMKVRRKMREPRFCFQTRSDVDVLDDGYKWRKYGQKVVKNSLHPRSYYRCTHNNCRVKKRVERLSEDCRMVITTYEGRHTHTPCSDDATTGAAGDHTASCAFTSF

The target in the assay is OsWRKY34 (Oryza sativa, UniProt Q0JBA9 1-250). The experiment in a line: protein-binding microarray (RPBM); PBS, 2% BSA, 51.3 ng/ul salmon testes DNA, 50 uM zinc acetate, 200 nM TF, 25 C, 1 h; high values mean tight binding. As to conditions: protein: recombinant; tags: N-terminal polyhistidine and DsRed monomer fusion (pET32a); label: CyDye5-dUTP incorporated in the synthesized complementary strand; 3' TTTTT single-stranded linker to array surface; dsDNA, one strand shown. A digest of the protocol:
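Transcription factors were each fused at the N-terminus to a polyhistidine tag plus DsRed and expressed in E. coli BL21-CodonPlus before Ni–NTA purification. Binding to a double-stranded custom Agilent array was carried out with 200 nM protein at 25 °C for 1 h in PBS, 2% BSA, salmon testes DNA and 50 µM zinc acetate. The binding signal is per-feature fluorescence intensity, in arbitrary units, on an Axon 4000B scanner.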
As to “ATGCCGCTCTATCTCTCTCTCTCTCTCTCTCTCTCTCTCTCGGAGTCACCTAGTGCAG”, the binding signal is 9760 fluorescence intensity (a.u.). On to “TATTACTCCCTTCGTATTTTAATGTATGACGCCGTTGACTCGGAGTCACCTAGTGCAG”, for which the binding signal is 8820 fluorescence intensity (a.u.). The figure for “TGCCCGACTTGGCTTTCTCCTCCTCTCTCCTCCCGCAACCCGGAGTCACCTAGTGCAG” is 8600 fluorescence intensity (a.u.); for “GTTTGATCCATTACAGCTCCACATATATTGTGAAATCATTCGGAGTCACCTAGTGCAG” it is 10500 fluorescence intensity (a.u.); for “AGCGCGCGCAGCTTTGCAGGCGTGGTCGGGGTCGTTGTGCCGGAGTCACCTAGTGCAG” it is 9700 fluorescence intensity (a.u.).

As to “GTTCTTTTGGGCAATCTCGTCTGTATTCCTTTGTCGTCTACGGAGTCACCTAGTGCAG”, the binding signal was 10800 fluorescence intensity (a.u.). The figure for “TATTGTTTAGTTGGGAAAAAAATTTGGGGTTGGTTGTCACCGGAGTCACCTAGTGCAG” is 10400 fluorescence intensity (a.u.); for “GCTTTGGTCGGTTGGGGTGGGCTGGATGCGCCTCCGCGCTCGGAGTCACCTAGTGCAG” it is 17800 fluorescence intensity (a.u.); for “GAGCTCCTGTTGGTCGGGGACGTTTCGCGTTGGTTCCTCTCGGAGTCACCTAGTGCAG” it is 12000 fluorescence intensity (a.u.). The figure for “CGATGGCTGGAGGGGAGGCGGCGGCGCATCGTGGCGGGCGCGGAGTCACCTAGTGCAG” is 8030 fluorescence intensity (a.u.); for “CCAGCCCACTGATTCCTCACCGAATTTTTTCATTTTTTTTCGGAGTCACCTAGTGCAG” it is 9700 fluorescence intensity (a.u.). Turning to “GGCGGCGGCGGCGGCGGAGGTTGGGAAGGAGAGGGAGGGGCGGAGTCACCTAGTGCAG”, the binding signal was 11800 fluorescence intensity (a.u.).

As for “AGGTTCCGGGAGGGCGGGGTGGAGCACGAGGCGGCGGTGCCGGAGTCACCTAGTGCAG”, the binding signal is 10600 fluorescence intensity (a.u.).

Regarding “GGCGGTATCGACGAAGAATCTCGGGGCGGTGGGGAGGTTTCGGAGTCACCTAGTGCAG”, the binding signal is 17700 fluorescence intensity (a.u.). The figure for “CCACGCCACGCGCCGCTCTCACTCGGTCACTCTCACTCTTCGGAGTCACCTAGTGCAG” is 9750 fluorescence intensity (a.u.). The result for “CCGCATTTTAATGTATGACGTCATTGACTTTTCGATCAACCGGAGTCACCTAGTGCAG” reads 10200 fluorescence intensity (a.u.); that for “GATGTGCCCTTTATTCACAACATTTAACAATTGTTACTTGCGGAGTCACCTAGTGCAG”, 8520 fluorescence intensity (a.u.); that for “GCAATTTTTTACGCCCACACGACTGTCCGAGAGCAATATGCGGAGTCACCTAGTGCAG”, 8170 fluorescence intensity (a.u.).

“TCTCCTCTTCTTTTTCTTCCTTCCTTTTACTCGCTCGCTCCGGAGTCACCTAGTGCAG”: the binding signal is 9930 fluorescence intensity (a.u.). On to “CTACACACAAACTTCCAACTTTTCTGTCACATCGTTCCAACGGAGTCACCTAGTGCAG”, for which the binding signal was 11900 fluorescence intensity (a.u.).

In the case of “AGTATTGTTTTCTCGCTGTCTCTATCCAAATCTTTGAAAACGGAGTCACCTAGTGCAG”, the binding signal was 17200 fluorescence intensity (a.u.). The figure for “GAGTGTAACGGGTGGGGTGGTTTGGAAGGTGATGAGGTATCGGAGTCACCTAGTGCAG” is 11300 fluorescence intensity (a.u.); for “TTTGGGTTGTGCTTAGGTTTCCTTCTCGGGCTTTGTTGTACGGAGTCACCTAGTGCAG” it is 18700 fluorescence intensity (a.u.); for “TATTCCCAGCTGGTAACTCTATCCATTGACGGCTGTGTTTCGGAGTCACCTAGTGCAG” it is 9650 fluorescence intensity (a.u.). Turning to “CGCCGCCGCCGCCGCCGCCGCGCTCGCTCGCTCGCTTCTTCGGAGTCACCTAGTGCAG”, the binding signal was 10200 fluorescence intensity (a.u.). The result for “TAGAGTGGTTGGTTGGGTACTTGGGTTGGGTTGGGTGGTCCGGAGTCACCTAGTGCAG” reads 24300 fluorescence intensity (a.u.); that for “TATTTGACTTCCGGCTTTTGTTTCCTTGATACTTTACTCTCGGAGTCACCTAGTGCAG”, 9780 fluorescence intensity (a.u.); that for “GTATGACGCCGTTGACTTTTCGATCAACGTTTGACTATTTCGGAGTCACCTAGTGCAG”, 25300 fluorescence intensity (a.u.). The result for “AGGGGAGGCGTCGCTTGGTCGCCATCTTCGTCGTTTGCTTCGGAGTCACCTAGTGCAG” reads 9720 fluorescence intensity (a.u.); that for “GTTGGGTGGGTTTCCCGTCTCCTTCCGATTGCTGAGTAGCCGGAGTCACCTAGTGCAG”, 19100 fluorescence intensity (a.u.); that for “CACAACTTTTCGTTTTTTATATTTGCACAAATTTTTTAATCGGAGTCACCTAGTGCAG”, 8650 fluorescence intensity (a.u.).

As for “CCCTCTCTCTATTTAAGCAAGCACATTCTCCTCTTCTTCTCGGAGTCACCTAGTGCAG”, the binding signal is 8240 fluorescence intensity (a.u.).

As for “CCTTTGACTTTTTGATAAACGTTTGACCTTTCGTCTTATTCGGAGTCACCTAGTGCAG”, the binding signal is 22800 fluorescence intensity (a.u.). In the case of “GTAACCCTAATTTCAGAAACTAAACACAGTCACGTAAGAACGGAGTCACCTAGTGCAG”, the binding signal is 65500 fluorescence intensity (a.u.). For “TGGGGCTTCTGGTGTGCTCGGTGGTGTTCGCCGCGGCGGCCGGAGTCACCTAGTGCAG”, the binding signal is 14200 fluorescence intensity (a.u.). Take “CCCTCTTCTCCTTTGCTTGGTCTCGTTTCGTCGCTGTCGTCGGAGTCACCTAGTGCAG”: the binding signal is 8260 fluorescence intensity (a.u.). Take “TGTTTGCTTATTACTATTTTTTTTGGGGCGGGAAATTAAACGGAGTCACCTAGTGCAG”: the binding signal was 14100 fluorescence intensity (a.u.). The result for “TCATTCCTATGTTTTTTCTGTGTTTTGCAATTCTCTGTTTCGGAGTCACCTAGTGCAG” reads 14900 fluorescence intensity (a.u.); that for “AACCGAAATCACTTTGGCAGCATGTTTTCCTCTGTAACCACGGAGTCACCTAGTGCAG”, 9350 fluorescence intensity (a.u.). Turning to “TTTTTTTCAATTCGTTTTTTTTTCATTTTTCATCGTCTTTCGGAGTCACCTAGTGCAG”, the binding signal is 8400 fluorescence intensity (a.u.). The result for “AGGTGAGGTGGAGGAGGAGGAGGAGGAGGAGATCGGGATGCGGAGTCACCTAGTGCAG” reads 8790 fluorescence intensity (a.u.); that for “ATACATGACGCCGTTGATTTTTTAATCAACGTTTGACCATCGGAGTCACCTAGTGCAG”, 8210 fluorescence intensity (a.u.).
